Compounds without any hit were thinned out: in the full panel of roughly 83,000, 20% have a hit.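 Step 1: grow cells in 96-well plates. Step 2: add test compound at a single concentration. Step 3: incubate 48 h. Step 4: record percent growth.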 Activity calls are given as the source filed them. The calls were made as follows: active = growth percent below 10; inactive = the rest.
tested on: HL-60(TB) leukemia; assay: NCI-60 one-dose screen, 48 h (100 = growth as untreated, 0 = no growth, -100 = all killed); conditions: 10 µM unless noted

Row | SMILES | growth
1 | COc1cc(-c2ccc(-c3ccc(C(=N)N)s3)s2)cc(OC)c1OC | -56.6% (active)
2 | CCCC[C@@H](C=O)NC(=O)[C@H](CC(C)C)NC(=O)[C@H](CC(C)C)NC(=O)OCc1ccccc1 | -30.1% (active)
3 | O=S(=O)(Nc1ccccc1Cl)c1ccc(-c2cnc(C3CC3)o2)cc1 | 7.9% (active)
4 | COC(=O)c1cccc2c1N(C)c1c(cccc1C(=O)OC)CC2 | 71.6% (inactive)
5 | NS(=O)(=O)c1cccc(NC(=O)C(=O)C2C(=O)Nc3ccccc32)c1 (centres undefined) | 159% (inactive)
6 | CC(=O)c1ccc(NC(=O)CSc2nnc(-c3cc(-c4ccc(C)cc4)nc4ccccc34)o2)cc1 | 80.6% (inactive)
7 | Cc1sc2c(c1C)c(=O)nc1c(-c3nc(-c4ccccc4)cs3)n[nH]n12 | 94.1% (inactive)
8 | COc1cc(/C=C/C(=O)c2cccc(-n3cc(-c4ccc(Cl)cc4)[nH]c3=O)c2)cc(OC)c1OC | 62.7% (inactive)
9 | COc1ccc(-c2nn(-c3cccc(NC(=O)Nc4cccc(C(F)(F)F)c4)c3)cc2-c2ccncc2)cc1Cl | 3.19% (active)
10 | O=C(N/N=C/c1c(Cl)cccc1Cl)c1ccc(C(F)(F)F)nc1Nc1cccc(C(F)(F)F)c1 | -44.5% (active)
11 | NC1=CC(=O)C(=O)c2ccccc21 | 39.2% (inactive)
12 | Cn1cc(-c2nonc2-c2c[nH]c3ccccc23)c2cccnc21 | 4.76% (active)
13 | c1ccc(-c2nc(N3CCOCC3)c3c4c(sc3n2)CCCCC4)nc1 | 79.2% (inactive)
14 | Fc1ccc2[nH]cc(-c3nc(-c4c[nH]c5ccncc45)cs3)c2c1 | -42.1% (active)

Source: PubChem BioAssay (NCI)
